# Screening data from PubChem BioAssay.
# Abeta yeast res = restores growth of yeast expressing A-beta42 peptide; Potency, µM (titrated, usually from 46.1 µM), hits mostly activators; AID 1347071; yeast expressing A-beta42, growth rescue, OD600, 48 h; response scale: 0% DMSO, 100% iron-clioquinol control; 410,000 tested, 0.063% active; further: nearly all actives have a fitted effect of over 55% in size
#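 Yeast A-beta toxicity model in growth medium with pinned compounds, 48 h at 30 C; growth read as absorbance at 600 nm. Normalized to FeCl3/clioquinol equimolar mix (positive) and DMSO (negative).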
# TDP-43 yeast inh = inhibitors of TDP-43 toxicity in yeast. TDP-43 expressing yeast growth rescue, BacTiter-Glo, 24 h. Potency, µM (highest dose often 46.1 µM), inactives show top-dose growth rescue (activation), hits mostly activators. 410,000 tested, 1.8% active; further: % of control where 0% means no effect; nearly all actives have a fitted effect of over 50% in size
#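 Galactose-induced TDP-43 yeast, OD600=0.02, compound pinned; 24 hr, 30 deg C; BacTiter-Glo luminescence for growth. Inhibitors of TDP-43 toxicity read as activators.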
# aSyn rescue = rescues yeast growth from alpha-synuclein toxicity; Yeast expressing alpha-synuclein, growth rescue, BacTiter-Glo, 24 h; Potency, µM (doses to about 46.1 µM), inactives show top-dose growth rescue (activation), hits mostly activators; 370,000 tested, 0.14% active; AID 652106; further: % of control where 0% means no effect; nearly all actives have a fitted effect of over 65% in size
#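 Screening used galactose-induced yeast with toxic alpha-synuclein levels, exposed to compound for 24 hr at 30 deg C. Cell growth, read with BacTiter-Glo luminescence, gave the measured signal.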
# FUS yeast rescue = suppressors of FUS proteinopathy in yeast. 390,000 tested, 0.24% active. S. cerevisiae FUS-expressing, growth rescue, OD600, 24 h. Potency, µM (series often up to 76.6 µM), hits mostly activators;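 further: plate controls were DMSO vehicle for no effect and reference control for full effect; nearly all actives have a fitted effect of over 55% in size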
#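 Absorbance at 600 nm, taken 24hr after compound addition, measured rescue of FUS-yeast growth at 30C. Induction used 2% galactose with seeding at OD 0.005. Controls: CP55940 from 92uM final, DMSO only.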
# * hit, by the source's call; i = inactive; ? = inconclusive; . = no result shown; [ ] = another dose, or the depositor's remark. The list is not random: actives were taken first. Their share in the collection is about 2.1%. The call rests on the fitted dose curve; in most records, active means well fitted curve in the direction sought with a large enough effect; inconclusive means small, poorly fitted or top-dose-only effect, or another doubt; inactive means no such curve, though single readings can be large; an effect the other way counts as inactive or inconclusive. Potency means the concentration at half of the fitted maximal effect.
SMILES,Abeta yeast res,TDP-43 yeast inh,aSyn rescue,FUS yeast rescue
Cc1ccc(C)c(N2CCN(C(=O)c3ccc4nc(N5CCOCC5)sc4c3)CC2)c1,i,13µM*,4%,?
COC(=O)c1ccccc1NC(=O)CN1C(=O)COc2ccc(Cl)cc21,i,13µM*,.,i
COc1ccc(-c2csc(-c3cccnc3)n2)cc1C,i,16µM*,15%,i
O=C(NCc1ccccc1)c1cc(C2CCCCN2C(=O)CCc2ccccc2)on1 (stereo unspecified),i,35µM*,8%,i
C=CCn1c(O)c(N=NC(=S)Nc2cccc(C)c2)c2ccccc21,?,11µM*,?,.
O=C(C(=O)N1CCC(c2ccccc2)CC1)c1ccc(F)c(F)c1,i,22µM*,9%,i
Cn1cccc1C(=O)N1CCN(S(=O)(=O)c2ccc(F)cc2)CC1,.,.,.,i
Cc1cccc(Cn2cccc2CNS(=O)(=O)c2ccccc2F)c1,i,20µM*,.,i
Cc1nn(-c2ccccc2)c(N2CCCC2)c1/C=N/NC(=O)c1ccccc1O,i,5%,-7%,i
CC(C)N1CCCCC(NC(=O)c2ccc(-c3ccccc3)cc2)C1=O (stereo unspecified),.,.,.,i
CN(c1ccc(Cl)cc1)c1cc(=O)n(C)c2ccccc12,i,16µM*,4%,i
Cc1ccc(C)c2c1[nH]c1ccccc12,i,14µM*,5%,i
O=C(COc1ccccc1)N(Cc1cccnc1)c1nc2ccc(Cl)cc2s1,i,16µM*,.,i
CC1(C(=O)NS(=O)(=O)c2ccc(C#N)cc2)CCN1C(=O)C1(c2ccc(Cl)cc2)CCC1 (stereo unspecified),i,24%,-4%,i
Cc1cccc(C)c1NC(=O)C(C1CC1)n1c(=O)c(-c2cc3ccccc3[nH]2)nc2ccccc21 (stereo unspecified),i,?,?,5.6µM*
CCN(CC)c1cc(C)c2cc(NC(=O)c3ccccc3Cl)ccc2n1,i,15%,.,i
CCOc1ccc(-n2c(SCC(=O)Nc3ccc(S(=O)(=O)Nc4cc(C)nc(C)n4)cc3)nnc2-c2ccncc2)cc1,.,.,.,i
O=C(NC1CCCc2ccccc21)c1cnn2c1NC(=C1CC1)C=C2C(F)F (stereo unspecified),.,.,14%,.
Cc1ccc(N2CCN(C(=O)C(=O)c3cccc([N+](=O)[O-])c3)CC2)cc1,i,16µM*,-3%,i
Cc1ccc(C23CC4CC(CC(NC(=O)NC(C)(C)CO)(C4)C2)C3)cc1,i,22µM*,.,i
COc1cc(/C=C/C(=O)c2ccc3c(c2)OCCO3)cc(OC)c1OC,i,?,8%,i
O=C(C[n+]1ccncc1)c1ccc2ccccc2c1,.,.,-1%,.
CC(=O)N(Cc1cccnc1)c1nc2c(F)cc(F)cc2s1,i,19%,.,i
O=C(CN1C(=O)CCSc2ccccc21)Nc1ccc(F)cc1F,.,.,.,i
Brc1ccc(-c2nnc(-c3cccnc3)o2)cc1,i,10µM*,3%,i
SMILES,Abeta yeast res,TDP-43 yeast inh,aSyn rescue,FUS yeast rescue
COc1ccc(OCc2nn3c(-c4ccco4)nnc3s2)cc1,i,?,6%,?
CCc1cc(-c2nc(N)ncc2-c2csc(C)n2)c(O)cc1OC,i,11%,1%,i
Cc1ccc2cc3cc(C(=O)N4CCN(Cc5ccccc5)CC4)sc3nc2c1,i,16%,0%,i
CCOC(=O)C1=C(O)c2ccccc2C(=O)/C1=C\c1ccc(C)cc1,i,3.2µM*,-76%,.
Cc1ccccc1Nc1ccc([N+](=O)[O-])cn1,i,?,-14%,i
COc1ccc(CCn2c3c(c(=O)[nH]c2=S)CN(C)CN3)cc1OC,.,.,4%,.
Cc1cc(NC(=O)CSc2nnc(-c3ccco3)n2C)no1,i,7%,0%,i
O=C(NCc1ccccc1)C(c1ccc(C(F)(F)F)cc1)n1c(=O)c(-c2cc3ccccc3[nH]2)nc2ccccc21 (stereo unspecified),?,0%,7.1µM*,?
COC(=O)[C@@H]1N=C(c2ccc(OC)cc2)O[C@]12C(=O)N(Cc1cn(-c3ccccc3)nn1)c1cccc(Cl)c12,.,.,.,i
COc1cc2nc(N3CCCCC3)nc(NC3CCN(C)CC3)c2cc1OC,.,.,-1%,.
CC(NC(=O)OCc1ccccc1)C(=O)Oc1cc2oc(=O)cc(-c3ccccc3)c2cc1Cl (stereo unspecified),i,6.3µM*,3%,i
C[C@@]12C(=O)Nc3ccc(F)cc3C(=O)N1[C@H]1c3cc(Cl)ccc3OC[C@@H]1[C@@H]2c1ccccc1,i,18µM*,-3%,i
Cc1oc2ncn(CC(C)C)c(=O)c2c1C(=O)NC(C)c1ccccc1 (stereo unspecified),i,10%,.,i
CN(C)c1cc2c3ccccc3ccc2c2ccccc12,.,.,-9%,.
Cc1ccc(C)c(OC2=NS(=O)(=O)c3ccccc32)c1,i,8%,1%,i
O=S1(=O)Nc2c(cc(Cl)c3ccc(Cl)nc23)-c2ccccc21,.,.,-19%,.
O=C(O)Cn1cc(/C=C/[N+](=O)[O-])c2ccccc21,i,7%[9.22 µM],-1%,i
O=C(NCc1ccc(Cl)cc1)c1ccc2c(c1)N(Cc1ccccc1F)C(=O)c1ccccc1S2=O (stereo unspecified),i,0%,.,28µM*
Cc1ccc(N2CC(C(=O)Nc3nnc(SCc4ccccn4)s3)CC2=O)cc1 (stereo unspecified),i,25%,1%,i
COc1ccc2nc(N3CCN(C(=O)c4ccco4)CC3)sc2c1,i,20µM*,.,i
COc1cccc(NS(=O)(=O)c2ccc(-c3cc(C)no3)s2)c1,i,-17%,.,i
Cc1ccc2c(c1)C(CS(=O)(=O)NC1CCCC1)NC2 (stereo unspecified),.,.,.,i
CCCCCCSc1ccc(-c2nc3cnccn3c2NC2CCCCC2)cc1,i,-1%,1%,i
CCOCCCNC(=S)N1CCN(c2nc(-c3ccc(F)cc3)cs2)CC1,?,25µM*,4%,i
COc1cccc(C(NC(C)=O)c2nc(-c3cccc(C(F)(F)F)c3)cs2)c1 (stereo unspecified),i,?,-1%,i
SMILES,Abeta yeast res,TDP-43 yeast inh,aSyn rescue,FUS yeast rescue
FC(F)(F)c1ccc(-c2nnc(-c3cccnc3)o2)cc1,i,13µM*,3%,i
COc1ccc(S(=O)(=O)N2CCOC23CCN(C(=O)c2c(F)cccc2Cl)CC3)cc1,?,18µM*,3%,i
N#Cc1c(N2CCSCC2)nsc1-c1ccccc1Cl,i,10µM*,-14%,i
Cc1nc(Cl)cc(CS(=O)(=O)c2ccc(Cl)cc2)n1,i,2%,-9%,i
Clc1cccc(-n2cc(-c3ccccc3)c3c(NC4CCCC4)ncnc32)c1,i,0%,.,i
COC1CCC2(C)C(=CCC3C4CC(O)CC4(C)CCC32)C1 (stereo unspecified),i,14µM*,16%,.
O=S1(=O)CCOCC(CO)N1Cc1cccc(Br)c1 (stereo unspecified),.,.,.,i
CC(C)C(Cl)=NOC(=O)Nc1ccc(F)cc1,i,13µM*,-9%,.
COc1cc(OC)c(/C=C/c2cc3c4ccccc4ccc3[n+](C)c2)c(OC)c1,.,.,3%,.
Cc1ccc2onc(CC(=O)N3CCN(c4cccc(C)c4C)CC3)c2c1,i,25µM*,.,?
CCc1ccc(OC)c(-c2csc(N)n2)c1,i,16%,-23%,i
